# Hits are enriched below; roughly 3% of the tested compounds scored in any of these assays.
# rTrxR1 inhibitor: inhibitors of rat thioredoxin reductase 1. 390,000 tested, 1% active. O89049. AID 588453. Potency, µM (doses to about 114 µM), actives largely listed as inhibitors. recombinant rTrxR1, NADPH fluorescence consumption, selenite substrate; also: nearly all actives have a fitted effect of over 65% in size
#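 Rat TrxR1 (90 nM in the dispensed reagent) was pre-reduced with 400 uM NADPH for 5 min at room temperature, then incubated with compound for 15 min. After 400 uM selenite was added, NADPH fluorescence (Ex 340/Em 450 nm) was followed for 8 min.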
# Nrf2 ARE act: activates Nrf2 signaling | AREc32 ARE-luciferase reporter (MCF7-derived line), luminescence, 24 h | Potency, µM (doses to about 46.1 µM), most hits filed as activators | 410,000 tested, 0.31% active; also: nearly all actives have a fitted effect of over 65% in size
#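 Steps: seed AREc32_Fluc cells (1000/well, 5% FBS OPTI-MEM); incubate overnight at 37 deg C; add 23 nL compound; incubate 24 hr; add Steady-Glo; hold 30 min RT; read luminescence.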
# A549 tox: kills or reduces viability of A549 cells in Nrf2 counter-screen | 390,000 tested, 0.16% active | A549 ARE-Fluc cells, CellTiter-Fluor viability, 18-24 h | Potency, µM (titrated, usually from 46 µM), usual class: inhibitors
#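 Cytotoxicity counterscreen: CellTiter-Fluor fluorescence was measured in A549 ARE_Fluc cells after 18-24 h of compound exposure in a concentration series. The subsequent BugLite luminescent read reports ARE-luciferase activity.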
# TrxR1 substrate: substrates of rat thioredoxin reductase 1; AID 588456; 390,000 tested, 0.01% active; purified TrxR1 substrate turnover, NADPH consumption readout; Potency, µM (series often up to 114 µM); also: nearly all actives have a fitted effect of over 50% in size
#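 Rat TrxR1, dispensed at 90 nM, was prereduced with 400 uM NADPH (final) for 5 min at ~22 deg C, then incubated with compound 15 min before 400 uM selenite. A first-read NADPH fluorescence drop versus no-compound background flagged substrates.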
# Nrf2 block: inhibitors of Nrf2 signaling; AID 504444; 360,000 tested, 2.1% active; A549 ARE-Fluc reporter, luciferase luminescence, 18-24 h; Potency, µM (doses to about 46 µM), usual class: inhibitors; also: nearly all actives have a fitted effect of over 60% in size
#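 A549 ARE_Fluc cells (5000/well, 5% FBS OPTI-MEM) pre-incubated 2 h, then treated with compounds 18-24 h at 37C/5% CO2 in concentration-response. CellTiter-Fluor viability read first; BugLite luciferase luminescence after 15 min at room temperature gives Nrf2 activity.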
# GALK inhibitor: blocks human galactokinase activity | P51570 | Purified GALK, Kinase-Glo residual ATP luminescence | Potency, µM (titrated, usually from 57.5 µM), actives largely listed as inhibitors | AID 1868 | 270,000 tested, 0.007% active
# Target sequence (P51570 whole entry, looked up): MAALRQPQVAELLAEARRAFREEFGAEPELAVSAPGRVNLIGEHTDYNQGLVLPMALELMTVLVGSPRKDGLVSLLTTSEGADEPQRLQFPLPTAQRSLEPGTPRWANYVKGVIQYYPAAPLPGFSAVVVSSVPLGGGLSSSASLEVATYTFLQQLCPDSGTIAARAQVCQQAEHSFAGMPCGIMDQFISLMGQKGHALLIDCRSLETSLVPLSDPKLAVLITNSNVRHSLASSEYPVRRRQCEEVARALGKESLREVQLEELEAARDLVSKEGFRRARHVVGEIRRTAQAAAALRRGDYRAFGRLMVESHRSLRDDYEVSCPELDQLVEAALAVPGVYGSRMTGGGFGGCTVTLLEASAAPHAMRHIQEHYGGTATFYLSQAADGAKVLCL
#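 Human GALK (5 nM) with 35 uM ATP and 100 uM galactose in 20 mM HEPES pH 8.0, 5 mM MgCl2, 60 mM NaCl, 1 mM DTT, 0.01% BSA. After 1 h at room temperature, leftover ATP was read by Kinase-Glo Plus luminescence.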
# Numbers stand for hits; - = inactive; ? = inconclusive; . = no result given; [ ] = remark or other dose. Calls follow the shape of the dose curve; as a rule, active = well fitted curve in the direction sought with a large enough effect; inconclusive = small, poorly fitted or top-dose-only effect, or another doubt; inactive = no such curve, though single readings can be large; an effect the other way counts as inactive or inconclusive.
SMILES,rTrxR1 inhibitor,Nrf2 ARE act,A549 tox,TrxR1 substrate,Nrf2 block,GALK inhibitor
CCCc1nc(SCC(=O)N2CCc3ccccc3C2)c2ccccc2n1,-,-,?,-,23µM,-
CC(Oc1ccc(F)cc1)C(=O)Nc1nc(-c2ccccn2)cs1 (stereo not given),-,-,?,-,21µM,.
Cc1ccc(NC(=O)CCS(=O)(=O)c2ccccc2)cc1S(=O)(=O)N1CCCCCC1,-,-,-,-,?,.
CCCCN(CC)CCNC(=O)c1nn(C)c2c1CS(=O)(=O)c1ccccc1-2,-,-,-,-,-,.
CCSc1nnc(NC(=O)c2nc(S(=O)(=O)Cc3ccc(F)cc3)ncc2Cl)s1,25µM,-,-,-,?,-
O=[N+]([O-])c1cccnc1S(=O)(=O)c1ccccc1,1.1µM,-,-,-,-,-
CN1CC(=O)Nc2cc(C(=O)O)ccc21,-,-,-,-,.,.
OC(C[n+]1c(Cl)ccc2ccccc21)c1ccccc1 (stereo not given),39.8µM,.,.,-,.,.
CC(C)(C)C(=O)NC(=S)NNC(=O)C(c1ccccc1)c1ccccc1,-,-,-,-,20.6µM,-
CCn1nc(C)c(CNC(=O)c2cc(COc3ccc(F)cc3Cl)on2)c1C,-,-,-,-,-,-
CC(C)(C=O)C1=CC(=O)c2ccccc2C1=O,44.7µM,-,-,-,-,-
COC(=O)c1ccc(NC(=O)c2nc(S(=O)(=O)Cc3ccccc3F)ncc2Cl)cc1,8.91µM,.,.,-,.,.
O=C(N/N=C/C(Cl)=C/c1ccccc1)c1ccccn1,-,-,-,-,?,-
N#CC1=C(N)C(C#N)(C#N)C2(C(=O)Nc3ccccc32)C2CCCC=C12 (stereo not given),56µM,-,-,-,-,-
COc1ccc(N2CSC3=C(C#N)C(c4cc(OC)ccc4OC)CC(=O)N3C2)c(OC)c1 (stereo not given),14µM,-,-,-,?,-
COC(=O)c1ccc(OCC(O)CN2CCN(C(=O)c3ccco3)CC2)c(OC)c1 (stereo not given),-,-,-,-[0.0914 µM],-,-
CCOC(=O)CSc1snnc1C,-,-,-,-,-,.
Nc1[nH]n(-c2ccccc2)c(=O)c1N=Nc1ccccc1[N+](=O)[O-],-,-,-,-,-,-
CCCCS(=O)(=O)c1oc(-c2ccc(F)cc2)nc1S(=O)(=O)c1ccc(C)cc1,1.4µM,-,?,-,?,.
CC(Cl)OC(=O)Nc1cccc2cccnc12 (stereo not given),-,.,-,-[0.457 µM],-,.
O=C(OCc1nc2scc(-c3ccccc3)c2c(=O)[nH]1)c1cc(Cl)ccc1[N+](=O)[O-],-,-,-,-,-,-
COC(=O)[C@@H]1N2C(=O)[C@@H](NC(=O)C(C)Oc3ccccc3)[C@H]2SC1(C)C (stereo not given in full),-,.,.,-,.,.
Cc1noc(-c2ccc(N3CCCCC3C)c([N+](=O)[O-])c2)n1 (stereo not given),-,-,-,-,?,.
C=CCOC(=O)C1=C(C)NC(SCC)=C(C#N)C1c1ccc(Cl)cc1 (stereo not given),-,-,?,-,21µM,-
C[N+](C)(C)CCCCCC(=O)/C=N/O,-,-,-,-,-,-
SMILES,rTrxR1 inhibitor,Nrf2 ARE act,A549 tox,TrxR1 substrate,Nrf2 block,GALK inhibitor
Cc1ccc(OCC(=O)Nc2ccccc2C(=O)OCc2cc(=O)n3c(C)csc3n2)cc1,-,-,-,-,.,.
C[N+]1=C(/C=C/Nc2ccccc2Cl)C(C)(C)c2ccccc21,-,-,-,-,?,-
CC(C)C(=O)Nc1cccc(C(=O)OCC(=O)c2ccc(Cl)cc2Cl)c1,-,-,?,-,20.6µM,-
CCc1nnc(NS(=O)(=O)c2ccc(NC(=O)c3ccc([N+](=O)[O-])s3)cc2)s1,.,14µM,.,.,.,.
O=C(NC(=S)Nc1ccc(NC(=O)c2cccs2)cc1)c1cc2ccccc2o1,-,-,-,-,?,-
Cc1ccc(N(C)S(=O)(=O)c2ccc3c(c2)CCC(=O)N3)cc1C,.,.,-,.,?,.
Cc1ccc(-n2[nH]c(C)c(/C=N/Nc3ccc([N+](=O)[O-])cc3[N+](=O)[O-])c2=O)cc1C,?,-,16µM,-,?,-
CC(=O)NC(c1ccccc1)c1cc([N+](=O)[O-])c2cccnc2c1O (stereo not given),-,-,?,-,15µM,-
Cc1cccc(N2CCN(CCCNC(=O)C3CCCN(c4ncnc5c4nc4n5CCCCC4)C3)CC2C)c1 (stereo not given),-,-,?,-,?,-
CC(C)(C)c1ccc(Cn2cnc(-c3ccc([N+](=O)[O-])cc3)c2)cc1,-,-,?,-,?,-
Cc1ccc(NC(=O)CN2CCCC2c2cccs2)cc1S(=O)(=O)N1CCCCC1 (stereo not given),-,-,-,-,20.6µM,.
O=C(CSc1nnc(CCc2ccccc2)n1-c1ccc(Cl)cc1)c1ccccc1,?,-,?,-,23.1µM,-
Oc1cc2cc(-c3csc(-c4ccc(F)cc4)n3)ccc2[nH]1,-[0.0914 µM],.,.,-,.,.
COc1ccc(NS(=O)(=O)c2ccc3c(c2)Cc2ccccc2-3)cn1,-,-,-,-,16µM,-
CN(Cc1ccccc1)C(=O)CSc1nc2ccsc2c(=O)n1-c1ccc(F)cc1,-,-,-,-,.,.
CCCCNC(=O)CNC(=S)N(Cc1ccccc1)Cc1cccs1,-,-,-,-,23µM,-
Cn1nnnc1Sc1ncnc2scc(-c3ccc4ccccc4c3)c12,.,.,?,.,-,.
COc1ccc(/C=C/c2cc(C(F)(F)F)[nH]c(=O)n2)cc1OC,-,?,-,-,-,-
CC(C)(C)c1ccc(OCC(O)CSc2ncn[nH]2)cc1 (stereo not given),-,-,-,-,15µM,-
Cc1sc2ncnc(N3CCC(C(=O)N(C)CC(=O)Nc4ccc(Cl)c(C(F)(F)F)c4)CC3)c2c1C,-,-,?,-,10.3µM,.
O=C(Nc1ccc(S(=O)(=O)NCc2cccnc2)cc1)c1ccccc1Cl,-,-,-,-,?,-

# From PubChem BioAssay
